# IL-1B inflam inh: blocks inflammasome-driven IL-1 beta release; 4.7% of 360,000 active; THP-1 LPS/ATP IL-1B secretion, AlphaLISA, 16 h; stronger effect = lower value; activity change, % at 57.5 µM; in the data active means activity change below about -50%; inconclusive means mostly about -30% to -49%
#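 Secreted IL-1B measured by AlphaLISA bead assay after 16 h compound exposure of THP-1 cells; compounds (final up to 57.5 uM) added 1 h before LPS (250 ng/mL) and ATP (1.25 mM) stimulation; lower signal means less secretion.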
# TDP1 cell noCPT: qHTS for Inhibitors of human tyrosyl-DNA phosphodiesterase 1 (TDP1): qHTS in cells in absence of CPT; DT40 Tdp1-/- hTDP1 cells, no CPT, ATP luminescence, 48 h; Potency, µM (top dose mostly 46.2 µM), hits mostly inhibitors; 15% of 420,000 active; further: nearly all actives have a fitted effect of over 55% in size
#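 Chicken DT40 Tdp1-/- cells stably complemented with human TDP1 were seeded at 400 cells/well with DMSO in place of 20 nM camptothecin. After compound pinning, cells grew at least 48 hr at 37 °C; viability read by CellTiter-Glo luminescence.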
# DT40 TDP1 CPT: DT40-hTDP1 cell growth loss with CPT; chicken DT40 Tdp1-/-;hTDP1 cells + 20 nM CPT, ATP luminescence, 48 h; Potency, µM (top dose mostly 46.2 µM), actives largely listed as inhibitors; 12% of 420,000 active; AID 686979; further: nearly all actives have a fitted effect of over 55% in size
#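 Chicken DT40 Tdp1-/- cells complemented with human TDP1, 400 cells/well, exposed to compounds plus 20 nM camptothecin for at least 48 h at 37 C; viability read as ATP content by CellTiter-Glo luminescence.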
# ClpP mod: qHTS Assay for Activators of ClpP; purified B. subtilis ClpP, FRET peptide cleavage, 20 min; Potency, µM (series often up to 57.5 µM); 1.9% of 340,000 active; active means well fitted falling curve with a large enough effect; inconclusive means small, poorly fitted or top-dose-only effect; inactive means no such curve, though single readings can be large or run the other way; further: the source files actives as falling curves though it sought activators and does not explain the sign; nearly all actives have a fitted effect of over 65% in size
# Target sequence (P80244 whole entry, looked up): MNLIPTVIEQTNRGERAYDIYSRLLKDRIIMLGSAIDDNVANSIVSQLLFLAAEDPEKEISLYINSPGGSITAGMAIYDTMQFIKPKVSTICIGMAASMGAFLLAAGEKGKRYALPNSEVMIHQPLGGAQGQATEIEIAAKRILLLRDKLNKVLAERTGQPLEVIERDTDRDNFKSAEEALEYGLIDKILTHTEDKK
#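 Purified B. subtilis ClpP, 10 microg/mL final in Tris/HCl pH8 with KCl, BSA, glycerol and Tween-20, cleaved an Abz/nitrotyrosine-quenched decapeptide. Fluorescence (ex 320, em 430) was read at 0 and 20 min at room temperature. Delta was normalized to 5.8 microM ADEP and DMSO/no-enzyme controls.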
# DRD3 antagonist: blocks the human D3 dopamine receptor. D3R cells, DiscoveRx beta-arrestin luminescence, antagonist mode; stronger effect = lower value. max response, negative = inhibition, %. 2.5% of 360,000 active. AID 652054; in the data active means max response below about -50%; inconclusive means no clear call, values can overlap the other calls
#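 Cells expressing the human receptor were seeded at 1500 cells/well, incubated overnight at 37 degrees C in 5% CO2, then exposed to library compounds with dopamine controls for 90 minutes at 37 degrees C before luminescent detection.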
# D3 ag: agonists of human D3 dopamine receptor; P35462; D3R DiscoveRx beta-arrestin cells, luminescence, 90 min; max activation, %; 0.58% of 410,000 active; AID 652048; in the data active means max activation above about 30%
#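 Agonist mode: compounds and dopamine controls were applied to plated cells for 90 min at 37 degrees C after an overnight attachment at 1500 cells/well. Luminescent read-out followed 30 - 60 minutes at room temperature with DiscoveRx detection reagent.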
# Hits are given with their value; . = inactive; ? = inconclusive; / = no result shown. This is a sample that favours compounds with a hit; in the whole collection about 21% have one here. Unless noted, the call rests on the fitted dose curve; in most records, active means well fitted inhibition curve with a large enough effect; inconclusive means small, poorly fitted or top-dose-only effect; inactive means flat fitted curve, though single readings scatter.
SMILES,IL-1B inflam inh,TDP1 cell noCPT,DT40 TDP1 CPT,ClpP mod,DRD3 antagonist,D3 ag
C/C(=N\NC(=O)c1c(C)nc2ccccn12)c1ccc(C(C)(C)C)cc1,.,11.6µM,18.4µM,/,.,.
Cc1cc([N+](=O)[O-])nn1CCCC(=O)Nc1cc(Oc2ccccc2)cc([N+](=O)[O-])c1,.,21µM,16µM,.,.,.
CC1=NN(C(=O)c2csc(C)c2)C(O)(C(F)(F)F)C1 (configuration not stated),.,0.13µM,0.13µM,.,.,.
Cc1ccc(S(=O)(=O)N2CCC(C(=O)Nc3ccncc3)CC2)cc1,.,?,?,.,.,.
Cc1ccc(NC(=O)CN(C)CC(=O)N(C)Cc2ccccc2)cc1,.,?,?,.,.,.
COc1cccc(-n2ccn(CC(=O)NCCc3ccccc3)c(=O)c2=O)c1,.,.,.,.,.,.
C#CCOc1ccc2c(C)cc(=O)oc2c1,.,?,.,.,.,.
Cc1cc(S(=O)(=O)NCC(c2ccc(F)cc2)N2CCN(C)CC2)ccc1F (configuration not stated),.,?,?,/,.,.
NC(Cc1ccc(Cl)cc1)c1csc(NC(=O)Nc2ccccc2-c2ccccc2)n1 (configuration not stated),?,11.6µM,13µM,.,.,.
Oc1ccc(Cn2ccnc2)c2cccnc12,.,?,.,/,?,.
CCc1nc2c(OCc3cc(Cl)cc(Cl)c3)cccn2c1N(C=O)Cc1ccccc1,?,?,26µM,.,.,.
COc1cc2ccccc2cc1C(=O)N1CCCC1,.,.,.,?,.,.
CCCCCCOc1ccc(CC(=O)O)cc1,/,.,.,.,/,/
Cc1ccccc1CNC(=O)Nc1ccc2c(c1)N(C)C(=O)c1ccccc1S2,/,16µM,16µM,.,/,.
COc1cc(/C=C2\SC(=O)N(Cc3ccc(Cl)cc3)C2=O)cc([N+](=O)[O-])c1O,.,23µM,?,/,.,.
CCN1CCN(CC(=O)N2CCCC(C(=O)c3ccc(Oc4ccccc4)cc3)C2)CC1 (configuration not stated),.,?,?,.,.,.
O=C(NCCC1=CCCCC1)c1ccc2c(=O)n3c(nc2c1)CCCCC3,.,?,?,.,.,.
Cc1cccc(N2CCN(C(=O)c3c(Cl)cnn3C)CC2)c1C,.,?,?,.,.,.
CCSc1ccccc1C(=O)N1CCN(c2ccc([N+](=O)[O-])cc2)CC1,.,16µM,?,.,.,.
Cc1cc(Nc2cccc(Br)c2)c2ccccc2n1,-91,10µM,5.8µM,.,.,.
O=C(OCc1cc(=O)oc2cc(O)ccc12)c1cc(S(=O)(=O)N2CCOCC2)ccc1F,-102.7,.,.,/,.,.
Cc1nc2n(c(=O)c1CCN1CCC(c3noc4cc(F)ccc34)CC1)CCC[C@H]2O,/,0.53µM,0.094µM,/,/,.
COc1cccc(C2C3=C(N=C4SCC(=O)N42)c2ccccc2CC3)c1OC (configuration not stated),.,21µM,23µM,.,.,.
O=c1[nH]c(C2CCN(S(=O)(=O)c3cccc(C(F)(F)F)c3)CC2)nc2c1nnn2Cc1cccc(F)c1,-68,21µM,18µM,.,.,.
COc1ccccc1CN(Cc1cc2c(C)ccc(C)c2[nH]c1=O)Cc1nnnn1Cc1ccco1,-70,18µM,23µM,.,.,.

# Bioassay records from PubChem BioAssay.
